# PubChem BioAssay AID1053143 (Broad Institute, 2014)
# The campaign covered roughly 3,400 compounds. About 120 (3.5%) were called active. The list is a sample of the results. Entries with a potency or affinity are not part of this list. Values without a mark were called inactive. The rule behind the calls is not given here.
# Experiment: HepG2 cell cytotoxicity, dose response, cytotoxicity control, ATP luminescence, cherry-pick, activator set 2 (AID 1053143)
# Conditions: HepG2 viability, CellTiter-Glo ATP luminescence, 72 h; series mostly up to 26 µM; activity change, negative = cytotoxicity: at the top concentration
row,SMILES,"activity change, negative = cytotoxicity"
1,Cc1nc(-c2ccc(NC(=O)CC(C)C)cc2)cs1,-11.5%
2,Cc1nc(-c2ccc(NC(=O)c3ccccc3Br)cc2)cs1,-4.14%
3,O=C(NC(=O)c1ccccc1)Nc1ccccc1O,-14.8%
4,O=C(Nc1ccccc1N1CCN(c2ccccc2)CC1)c1ccccc1,-2.97%
5,CCCNC(=O)Nc1cccc(C(=O)OC)c1,-14.5%
6,Nc1ccc2nc(-c3ccccc3)cnc2c1,-14.5%
7,c1ccc(-c2cnnc(-c3ccccn3)n2)cc1,-3.23%
8,O=C(Nc1nccs1)c1cc2c(s1)-c1ccccc1OC2,-3.47%
9,Cc1cc(O)c(NC(=O)c2cccc([N+](=O)[O-])c2)cc1C,1.55%
10,COc1ccc(CCN2C(=NC(C)=O)SC3CS(=O)(=O)CC32)cc1OC (stereo not given),1.28%
11,Clc1ccccc1C=NNc1ccccn1,-19.2%
12,COc1cccc(N/N=C/c2cccc(Br)c2O)c1,-1.94%
13,CCCCSc1nnc(-c2ccc(C)cc2)n1C,-6.32%
14,Cc1ccc(/C=C/c2nc3ccccc3[nH]2)o1,-25.4%
15,Clc1ccc(Cn2c(/C=C/c3ccco3)nc3ccccc32)cc1,-7.76%
16,COc1ccccc1C(=O)Nc1ccc2c(C)cc(=O)oc2c1,7.5%
17,c1ccc2[nH]c(SCC3CCCCO3)nc2c1 (stereo not given),9.84%
18,Oc1ccc(-c2cnc3ccccc3n2)cc1,-12%
19,Cc1cc2ncc(-c3ccccc3)nc2cc1C,-23.2%
20,Cn1c2nc3ccccc3c-2nc2ccccc21,-1.19%
21,CCCCOC(=O)Nc1ccc(C(=O)OC)cc1,-10.3%
22,CC1CCc2nc3sc4c(c3c(N)c2C1)CCCC4 (stereo not given),-18.5%

row,SMILES,"activity change, negative = cytotoxicity"
1,O=C(Nc1nc(-c2nc3ccccc3s2)cs1)C1CC1,-14.7%
2,COc1ccc(-c2nc3ccccc3s2)cc1NC(C)=O,6.95%
3,Cc1nn2c(=O)cc(COC(=O)c3c(F)cccc3Cl)nc2s1,11.9%
4,COc1ccc(/C=C/c2nnc(NC(C)=O)s2)cc1,-7.78%
5,Cc1csc(NC(=O)c2ccc(C)s2)n1,-0.98%
6,COc1cccc(C(=O)Nc2nc(C)cs2)c1,-14.1%
7,O=C(/C=C/c1cccs1)NCc1cccs1,-4.94%
8,O=C(Nc1ccc2c(c1)OCO2)c1ccccn1,-28.9%
9,O=C(O)c1ccc(-c2noc(-c3ccccc3Cl)n2)cc1,-9.54%
10,O=C(Nc1ccc(F)cc1)Nc1ccc2c(c1)CCC2,0.599%
11,O=C(Nc1cccc(F)c1)Nc1ccc2c(c1)CCC2,-10.1%
12,COc1cc(/C=C/C(=O)N2C(=O)c3cccc(N)c3C2=O)cc(OC)c1OC,-13.5%
13,COc1cc(/C=C/C(=O)OCC(=O)NCCc2ccccc2)cc(OC)c1OC,-6.38%
14,Cc1cc(C(=O)COC(=O)c2ccc(O)cc2O)c(C)n1C(C)C,-5.63%
15,c1ccc(-c2csc(N3CCOCC3)n2)cc1,-5.01%
16,Nc1nc(-c2ccc3c(c2)CCO3)cs1,-9.81%
17,O=c1oc2ccccc2c2c1ncn2CCN1CCOCC1,1.21%
18,O=S(=O)(c1ccc(Cl)cc1)N1CCN(Cc2ccc(O)c3ncccc23)CC1,-26.6%
19,COc1cc(/C=N/Nc2ccc(Cl)c(C(=O)O)c2)ccc1OC(=O)c1cccs1,-11.9%
20,O=C(c1ccc(N2CCOCC2)cc1)c1cccs1,27.7%
21,CCc1ccc(CNCCNC(=O)c2ccco2)cc1,-19.8%
22,O=c1c2ccccc2nnn1CSc1nnc2ccccn12,-3.79%

row,SMILES,"activity change, negative = cytotoxicity"
1,CCC(C)(C)c1ccc2c(c1)C(=O)c1ccccc1C2=O,-13.3%
2,O=C(c1ccc2c3n(nc2c1)-c1ccc(Cl)cc1CO3)N1CCOCC1,-29.3%
3,O=C(NCCO)c1ccc2c3n(nc2c1)-c1ccccc1CO3,-34%
4,O=C(O)c1ccc2c3n(nc2c1)-c1ccc(Cl)cc1CO3,-30.5%
5,COCCNC(=O)c1ccc2c3n(nc2c1)-c1ccc(C)cc1CO3,-14.6%
6,CCOC(=O)c1sc(=NC(=O)c2ccccc2Br)n(C)c1C,22.1% [at 12 µM]
7,COc1ccc(CCC(=O)Nc2nnc(C)s2)cc1,-5.22%
8,Cc1ccc(OC(=O)c2c(C)nn(-c3ccccc3)c2C)cc1,5.12%
9,CC(=O)Nc1ccc(-c2cc(N)n(-c3ccccc3)n2)cc1,-17.1%
10,Cc1ccc2cc(/C=C/C(=O)c3ccco3)c(Cl)nc2c1,-14.8%
11,CCOC(=O)N1N=C(CC)CC1(O)C(F)(F)F (stereo not given),10.4%
12,Cn1c(-c2ccc(F)c(F)c2)cc2onc(-c3ccccc3)c2c1=O,-9.83%
13,COC(=O)c1ccc(-c2cc3onc(-c4ccccc4)c3c(=O)n2C)cc1,13%
14,CC(C)C1COC(c2cccc3ccccc23)=N1 (stereo not given),-1.51%
15,CC(=O)c1ccc(NC(=O)c2ccn(C(=O)OCC(C)C)n2)cc1,-22.6%
16,CCOC(=O)c1csc(NC(=O)c2cccs2)n1,-11.3%
17,COc1ccc2cc(CCNC(=O)c3cccs3)c(=O)[nH]c2c1,-6.15%
18,Cc1csc(=NC(=O)c2ccccc2)n1C,-4.28%
19,CC(C)C(=O)Nc1ccc(NC(=O)c2cc3ccccc3o2)cc1,-10.1%
20,COc1ccc2nc(NC3=NCCC3)sc2c1,-13.8%
21,CCOC(=O)c1cccc(NC(=O)c2ccc(F)cc2F)c1,-13.7%
